In the case of `CC(C)C(=O)N[C@@H]1CCN(C(=O)Nc2nc3c(s2)-c2nc(-c4ccccc4Cl)ncc2CC3)C1` [BI00047804], the Kinases covered entry in the assay on NEK5 is “NEK5”. In the case of `CCOc1ccc2c(-c3ccnc(Nc4cc(OC)cc(C(F)(F)F)c4)n3)cnn2n1` [GW807982X], the Kinases covered entry with NEK6 is on record as “NEK6”. With `COc1cc2ncn(-c3cc(O[C@H](C)c4ccccc4Cl)c(C(N)=O)s3)c2cc1OC` [GSK237701A], in the assay on NEK9, the Kinases covered entry is listed as “NEK9”. On the same count and under the same terms, with `C[C@@H](Oc1cc(-n2cnc3ccc(OC4CCN(C)CC4)cc32)sc1C(N)=O)c1ccccc1Cl` [GSK579289A] the entry was “NEK9”. With `Cc1cn(-c2cc(NC(=O)c3ccc4c(c3)CN(c3cncnc3)C[C@@H]4C)cc(C(F)(F)F)c2)cn1` [D2202-1], the Kinases covered result in the assay on NTRK2 is on record as “NTRK2”. Turning to `COc1ccccc1-c1cc(/C=C2\C(=O)Nc3ncc(Br)cc32)cc(Br)c1O` [GW442130X], the Kinases covered entry in the assay with NTRK3 is “NTRK3”. `CC(=O)c1cccc(NC(=O)NC2CCN(c3ccnc(Nc4ccc(F)cc4)n3)C2)c1` (stereo not drawn) [GSK1379710]: the Kinases covered result in the assay with NTRK3 is “NTRK3”. For the molecule `C[C@@H]1CCNC(=O)c2cc3ccc(C(=O)Nc4nc5ccccc5n4CCCN(C)C)cc3n21` [BI00645435], the Kinases covered entry in the assay on NUAK2 was “NUAK2”. In the case of `CCC(=O)Nc1cccc(Oc2nc(Nc3ccc(N4CCN(C)CC4)cc3OC)ncc2Cl)c1` [WZ4003], the Kinases covered entry with NUAK2 is “NUAK2”.

The values are drawn from publication PMC7826789 (International Journal of Molecular Sciences, 2021).
